In publication PMC5540273 (PLoS ONE, 2017):

system: NEK4; details: concentration: 1 μM, replicates: in singlicate; n = 1
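Note: KINOMEscan kinase panel screen.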

| SMILES | %Inh [%] |
| --- | --- |
| O=C(O)C(F)(F)F.O=C(O)C(F)(F)F.O=c1[nH]ccc2nc(N[C@@H]3CCCNC3)nc(Nc3ccc(S(=O)(=O)N4CCOCC4)cc3)c12 [GSK2177277] | 96.1 |
| COc1cc(Nc2nccc(N3CCC(NC(=O)c4cc5ccccc5s4)C3)n2)cc(OC)c1OC (stereo not shown) [GSK1379760] | 13 |
| CN1CCN(Cc2cccc(-c3ccc4c(Nc5ccc(Oc6ccccc6)cc5)ccnc4c3)c2)CC1 [GW578342] | 0 |
| Fc1ccc(-c2ncn(C3CCNCC3)c2-c2ccnc(Oc3ccc(-c4ccccc4)cc3)n2)cc1 [SB-245391] | 0 |
| Cc1ccc(S(=O)(=O)Nc2ccc(Nc3nccc(Nc4cccc5[nH]ncc45)n3)cc2)cc1 [GSK581271] | 20 |
| COC(=O)Nc1nc2ccc(Oc3ccc(NC(=O)Nc4cc(C(F)(F)F)ccc4F)cc3)cc2n1C.Cl [GW692089] | 0 |
| O=C(Nc1n[nH]c2nc(-c3ccc(O)cc3)ccc12)C1CC1 [SB-710363] | 2 |
| CNC(=O)c1ccccc1Nc1nc(Nc2ccc(N3CCOCC3)cc2)ncc1Cl.Cl [GSK1576028] | 65 |
| Cl.NC(=O)c1cccc(Nc2nccc(Nc3ccc(Oc4c(Cl)cccc4Cl)c(Cl)c3)n2)c1 [GW659009] | 3 |
| COc1cc(Nc2nccc(-c3c(-c4cccc(NC(=O)c5c(F)cccc5F)c4)nn4ccccc34)n2)cc(OC)c1OC [GSK323521] | 34 |
| Cn1cc(-c2ccc3c(c2)CCN3C(=O)Cc2cccc(F)c2)c2c(N)ncnc21 [GSK2603358] | 22 |
| Cc1cccc(Nc2nc(N[C@H]3CCNC3)ncc2C(N)=O)c1.Cl [GSK2197149] | 27 |
| c1ccc(-c2n[nH]cc2Nc2ccnc3ccccc23)nc1 [GW694077] | 0 |
| CN(C)Cc1ccc(-c2ccc3c(Nc4ccc(Oc5ccccn5)cc4)ccnc3c2)o1 [GW567148] | 21 |
| CCS(=O)(=O)c1ccc(OC)c(Nc2nccc(-c3c(-c4cccc(NC(=O)c5c(F)cccc5F)c4)nn4ncccc34)n2)c1 [GSK326180] | 6 |
| COc1cccc(C2=C(Nc3ccc(Cl)c(C(=O)O)c3)C(=O)NC2=O)c1 [SB-390769] | 38 |
| COc1cccc(NC(=O)NC2CCN(c3ccnc(Nc4cc(OC)c(OC)c(OC)c4)n3)C2)c1 (stereo not shown) [GSK1379763] | 5 |
| Cc1ccc(C)c(NC(=O)NC2CCN(c3ccnc(Nc4ccc(F)cc4)n3)C2)c1 (stereo not shown) [GSK1379720] | 27 |
| Cc1ccc(F)c(C(=O)Nc2cccc(-c3nn4ccccc4c3-c3ccnc(Nc4cccc(F)c4)n3)c2)c1F [GSK361061] | 18 |

| SMILES | %Inh [%] |
| --- | --- |
| Cc1occc1-c1ncc(OC[C@@H](N)Cc2c[nH]c3ccccc23)cc1-c1ccc2[nH]nc(C)c2c1.O=C(O)C(F)(F)F [GSK682037] | 0 |
| COc1ccc(Nc2nccc(N3CCC(NC(=O)Nc4cccc(OC)c4)C3)n2)cc1 (stereo not shown) [GSK1379742] | 0 |
| CC(=O)N1CCN(c2ccc(Nc3nccc(-c4sc(C(C)C)nc4-c4cccc(NS(=O)(=O)c5cccc(Cl)c5)c4)n3)cn2)CC1 [GSK1660437] | 6 |
| Nc1ncnc2c1nc(-c1ccccc1)n2-c1ccccc1 [SKF-97293] | 26 |
| O=C(NC1CCN(c2ccnc(Nc3ccc(F)cc3)n2)C1)c1cc2ccccc2s1 (stereo not shown) [GSK1379716] | 0 |
| COc1cccc(C(=O)Nc2cccc(Oc3ccc4nc(NC(=O)C5CC5)cn4n3)c2)c1 | 0 |
| Cl.Cl.NCC(C(=O)Nc1cc(Br)c(-c2ccnc3[nH]ccc23)s1)c1ccccc1 (stereo not shown) [GSK1269851] | 15 |
| Cn1cc(-c2ccc3c(c2)CCN3C(=O)Cc2cccc(Cl)c2)c2c(N)ncnc21 [GSK2606590] | 22 |
| COc1cc(Nc2ncc3c(C)nc(-c4cc5ccccc5[nH]4)n3n2)cc(OC)c1OC [GW869516] | 41 |
| O=C(Nc1cccc(-c2nn3ccccc3c2-c2ccnc(Nc3cccc(F)c3)n2)c1)c1c(F)ccc(F)c1Cl [GSK357952] | 6 |
| C[C@@H](Oc1cc(-n2cnc3cc(-c4ccnc(NCCS(C)(=O)=O)c4)ccc32)sc1C(N)=O)c1ccccc1Cl [GSK907232] | 0 |
| COc1cccc(-c2ccc3c(NC(=O)C4CC4)n[nH]c3n2)c1 [SB-710903] | 0 |
| Cc1ccc(C(=O)N2CC[C@@H](O)C2)cc1-n1c(C)cc(OCc2ccc(F)cc2F)c(Br)c1=O | 0 |
| Cl.c1ccc(-c2ccc3c(Nc4ccc5[nH]ccc5c4)ccnc3c2)nc1 [GW440138] | 0 |
| CCc1ccc(-c2ccc3c(c2)-c2c(cnn2C)S(=O)(=O)N3C)cc1 | 0 |
| COc1ccc(Nc2nccc(NCCNC(=O)c3cc4ccccc4s3)n2)cc1 [GSK1379896] | 14 |
| Nc1ncc(-c2ccc3nccc(-c4ccncc4)c3c2)cc1S(=O)(=O)N1CCOCC1 [GSK1627798] | 5 |
| O=C(Nc1n[nH]c2cc(-c3ccoc3)ccc12)C1CC1 [SB-738481] | 1 |
